Screens: PubChem, Sanford-Burnham Center for Chemical Genomics
An excerpt weighted towards active compounds, which were near 28% of everything screened.
CYP2C9 act – human CYP2C9 activators, primary screen, biochemical, luminescence; Cytochrome P450 2C9 (Homo sapiens), P11712; recombinant CYP2C9, luciferin-H conversion; stronger effect = higher value; factor 1 = untreated enzyme, 0 = blocked; activation factor at 5 µM; actives 1.4% (n = 96,000); AID 1024, 2008;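 active = activation factor of 2 or more for CYP2C9 at a 5 µM dose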
Mac1 fbg enh – enhancers of CD11b/CD18 adhesion to fibrinogen, primary screen, K562 cells, luminescence; ATPlite luminescence; activation, % at 10 µM; actives 0.07% (n = 93,000); Integrin beta-2 (Homo sapiens) + Integrin alpha-M (Homo sapiens), P05107+P11215;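 active = 10 µM primary screen giving 50% or more activity, confirmed by 40% or more on retest at that dose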
Target sequence (P05107 whole entry, looked up, other chains not shown): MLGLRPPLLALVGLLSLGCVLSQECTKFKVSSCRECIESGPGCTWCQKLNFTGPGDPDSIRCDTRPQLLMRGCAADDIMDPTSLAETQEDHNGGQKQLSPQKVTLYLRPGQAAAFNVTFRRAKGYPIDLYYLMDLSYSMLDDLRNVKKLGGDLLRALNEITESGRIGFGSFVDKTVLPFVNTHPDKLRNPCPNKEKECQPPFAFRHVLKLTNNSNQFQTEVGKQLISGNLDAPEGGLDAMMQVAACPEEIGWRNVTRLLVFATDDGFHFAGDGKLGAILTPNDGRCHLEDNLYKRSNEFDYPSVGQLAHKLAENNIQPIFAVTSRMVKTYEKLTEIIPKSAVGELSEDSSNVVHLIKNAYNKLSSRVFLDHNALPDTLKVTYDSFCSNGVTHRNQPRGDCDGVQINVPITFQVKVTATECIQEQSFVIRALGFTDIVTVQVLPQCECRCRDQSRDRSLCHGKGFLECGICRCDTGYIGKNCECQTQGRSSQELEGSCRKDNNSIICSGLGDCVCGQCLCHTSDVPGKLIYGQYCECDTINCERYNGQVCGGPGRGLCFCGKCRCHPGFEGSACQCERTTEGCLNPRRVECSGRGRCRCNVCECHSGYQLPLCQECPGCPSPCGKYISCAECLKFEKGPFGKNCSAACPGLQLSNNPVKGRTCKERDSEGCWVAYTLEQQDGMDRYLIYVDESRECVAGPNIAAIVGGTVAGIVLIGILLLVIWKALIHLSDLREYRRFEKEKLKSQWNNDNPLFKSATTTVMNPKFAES
CYP2C9 inhib – blockers of cytochrome P450 2C9 activity – biochemical, luminescence, ADME assay, primary screen; inhibition, % at 5 µM; actives 20% (n = 96,000); AID 777, 2007; CYP2C9 Supersomes, luciferin-H conversion; P11712;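 active = blocking of liver enzyme CYP2C9 beyond about 50% at 5 µM, limit read from the data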
CYP2C19 act – human CYP2C19 activators, primary screen, biochemical, luminescence. Cytochrome P450 2C19 (Homo sapiens), P33261. activation factor at 5 µM. AID 1025, 2008. recombinant CYP2C19, luciferin-H EGE luminescence; stronger effect = higher value; 0 = fully inhibited enzyme, 1 = untreated enzyme. 96,000 tested, under 10 active;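 active = activation factor of at least 2 at 5 µM in the primary screen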
CYP2C19 inh – blockers of cytochrome P450 2C19 activity – biochemical, luminescence, ADME assay, primary screen. actives 21% (n = 96,000). inhibition, % at 5 µM. CYP2C19 Supersomes, luciferin-H EGE luminescence, 30 min;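 active = CYP2C19 inhibition above a set limit at 5 µM in the primary screen, cut at about 50% in these data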
Mac1 fbg inh – inhibitors of CD11b/CD18 adhesion to fibrinogen, primary screen, K562 cells, luminescence; Integrin beta-2 (Homo sapiens) + Integrin alpha-M (Homo sapiens), P05107+P11215; ATPlite luminescence; Mn2+ added to activate the integrin; inhibition, % at 10 µM; actives 0.54% (n = 93,000); AID 1497, 2009;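 active = primary inhibition of 50% or more at 10 µM, then 40% or more on retest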
Each line names hits and unclear results; the compound was inactive in the other large screens.

Cc1cc(C)nc(SCc2ccc3nonc3c2)n1	none
O=C(NCCO)c1cc2c(s1)CCC2	none (no result: Mac1 fbg enh, Mac1 fbg inh)
CN1CCN(C(=O)c2ccccc2-c2ccccc2C(=O)O)CC1	none
Cn1cnnc1SCC(=O)Nc1ccc2nc(SCc3cccc4ccccc34)sc2c1	CYP2C19 inh 58.6
Cc1nc2c(-c3ccc(F)cc3)c(C)nn2c(C)c1CCC(=O)N1CCOCC1	CYP2C19 inh 51
O=C(NCc1ccc(F)cc1)C(c1ccncc1)N(C(=O)c1csnn1)C1CC1 (centres undefined)	CYP2C19 inh 53.5 (no result: Mac1 fbg enh, Mac1 fbg inh)
Cc1cccc(-c2c3c(=O)n(C)c(=O)n(C)c3c3cccnn23)c1	none
Cn1c(SCC(=O)Nc2cc(C(C)(C)C)nn2-c2ccccc2)nc2ccccc21	none (no result: CYP2C9 act, CYP2C9 inhib, CYP2C19 act, CYP2C19 inh)
O=C1CC(N2CCN(S(=O)(=O)c3cccc(C(F)(F)F)c3)CC2)C(=O)N1Cc1ccccc1 (centres undefined)	CYP2C19 inh 59.0
COC(=O)CCC(=O)Nc1nnc(C(F)(F)F)s1	none
O=C(NCc1ccc2c(c1)OCO2)c1cc(-c2ccccc2)on1	none
COC(=O)c1sc(NC(=O)COc2ccc(C)cc2)nc1C	CYP2C9 inhib 60
COc1ccc(NC(=O)c2ccccc2Cl)cc1NC(=O)CN1CCOCC1	none
O=C(Cn1nnc(-c2ccccc2)n1)c1ccccc1	CYP2C19 inh 59.2
Nc1nc(-c2cccc(Br)c2)cs1	CYP2C19 inh 63.6
CC(=O)Nc1ccc2nc(C3CCCCC3)[nH]c2c1	none (no result: Mac1 fbg enh, Mac1 fbg inh)
CCSc1nc(C2CC2)cc(-c2ccco2)c1C#N	none
COc1ccc(C(=O)N/N=C/c2ccc(OC(=O)c3cccs3)cc2)cc1	none (no result: CYP2C9 act, CYP2C9 inhib, CYP2C19 act, CYP2C19 inh)
CC1(C)CC(=O)C2=C(C1)OC(N)=C(C#N)C2c1ccc(OC(=O)N2CCOCC2)cc1 (centres undefined)	CYP2C9 inhib 60
Nc1c(-c2cccc(Cl)c2)cnn1-c1cccc(C(F)(F)F)c1	none
Cc1cc(C)n(CCOc2ccc(Cl)cc2Cl)n1	CYP2C19 inh 96.8
CCCCNC(=O)CSc1cc(=O)n(C)c2ccccc12	none
CCOc1cccc2cc(C(=O)N3CCc4ccccc43)c(=O)oc12	CYP2C9 act 2.4
COc1ccc(S(=O)(=O)N(C)CC(=O)NCc2cccnc2)cc1	none
COc1ccc(S(=O)(=O)N(C)CC(=O)Nc2ccccc2C(F)(F)F)cc1	CYP2C19 inh 81
Cc1ccc(C23CC4CC(CC(C(=O)N5CCOCC5)(C4)C2)C3)cc1	CYP2C9 inhib 56.7, CYP2C19 inh 76.5
CCOC(=O)c1nnn(CC(=O)Nc2ccccc2OC)c1C(=O)OCC	CYP2C19 inh 54.7
Brc1ccc2ncnc(NCc3ccccc3)c2c1	CYP2C19 inh 74.4
CN(C)c1cccc(NC(=O)Cc2ccc(F)cc2)c1	CYP2C9 inhib 62, CYP2C19 inh 98
O=C(c1nn(Cc2ccccc2)c(=O)c2ccccc12)N1CCN(C/C=C/c2ccccc2)CC1	CYP2C9 inhib 82 (no result: Mac1 fbg enh, Mac1 fbg inh)
Cc1nnc(SCCn2c(N3CCN(C)CC3)nc3c2c(=O)[nH]c(=O)n3C)s1	none
COC(=O)c1cc2ccsc2n1CC(=O)Nc1cc(C)cc(C)c1	CYP2C9 inhib 66
CCCN(CC1CC1)S(=O)(=O)c1ccc(-n2cnnn2)c(OC)c1	CYP2C19 inh 100
Cc1[nH]c2ccccc2c1SCC(=O)N1CCOCC1	CYP2C19 inh 93
CCOC(=O)Cn1c(=O)oc2cc(S(=O)(=O)NCc3cccs3)ccc21	none
COc1ccccc1CNC(=O)CSCc1cnn(-c2ccccc2)c1-n1cccc1	CYP2C9 inhib 87.8, CYP2C19 inh 97.2
Nc1nc2ccc(S(=O)(=O)N3CCCCC3)cc2s1	none
CC(=O)NCCSC(=O)c1ccc(F)cc1	none
CCOC(=O)N1CCN(c2ncnc3nc[nH]c23)CC1	none
COc1ccc(C(=O)N(C)Cc2ccccc2)cc1Br	none (no result: CYP2C9 act, CYP2C9 inhib, CYP2C19 act, CYP2C19 inh)
COC(=O)c1ccc(N2CCOCC2)c(F)c1	none
Cc1ccc(S(=O)(=O)N2Cc3ccccc3CC2C(=O)Nn2cnnc2)cc1 (centres undefined)	CYP2C19 inh 54.9
